Out of some 68,000 compounds screened, about 2,700 (4%) showed an effect of 50% or more. The sample as a whole holds a higher share of strong results than the screen did.

This assay relates to Plasmodium berghei. Nature of the assay: Screen against P. berghei liver stage (PbLuc), transformed with Luciferase, at 2uM. To be noted: tested at 2 uM. Type of assay: functional, HepG2.
For `CCS(=O)(=O)N1CCc2ccc(NC(=O)Nc3ccccc3)cc21`, the INHIBITION is reported as 20.38%. Take `CCOCC(=O)N1CCC(c2nccn2CC2CC2)CC1`: the INHIBITION came to -1.32%. To `CCS(=O)(=O)c1cccc(C(=O)Nc2cccc3c2C(=O)N(C)C3=O)c1` belongs 13.01%; to `COc1cccc(OCC2CCCN(C(=O)CCc3cc(O)no3)C2)c1` (stereo not drawn), -29.65%. To `CCO[C@@H]1CO[C@@]2(CCCN(S(=O)(=O)c3ccccc3)C2)C1` belongs 32.66%; to `CCC(C)[C@H](NC(=O)c1ccc(F)cc1-n1cnnn1)C(=O)OC` (stereo partly drawn), 24.67%. Take `NS(=O)(=O)N1CCc2ccc(NC(=O)CC(F)(F)F)cc21`: the INHIBITION turned out to be 6.91%. With `CCc1cnc(CN(C(C)=O)C2CCN(Cc3nccn3C)C2)o1` (stereo not drawn), the INHIBITION worked out at 10.22%. To `CC(C)OCCCNC(=O)C1CCC(=O)N(C2CCCC2)C1` (stereo not drawn) belongs 68.61%. Take `O=C([C@@H]1COC[C@H]2CN(C3CCCC3)C[C@H]21)N1CCC(F)CC1`: the INHIBITION is 9.45%.

Regarding `c1ccc2cc(OCCN3CCn4c(nnc4C4CC4)C3)ccc2c1`, the INHIBITION was determined as 18.31%. With `O=C(c1ccoc1)N1CCO[C@]2(CCC[C@@H]2COCc2ccncc2)C1` the figure was 35.48%; with `Cc1noc(CN2CCCC(Cn3nc(C)nc3C)C2)n1` (stereo not drawn), 72.31%. With `COc1ccc2c(c1)CN(Cc1ccco1)C(=O)CCN2CC(C)(C)O` the figure was -35.52%; with `Cc1cnc(N2C[C@@H]3[C@@H](C2)OCC(=O)N3CCN(C)C)nc1`, 30.58%. With `CCC(CN1CCCC1)NC(=O)C1(c2cccc(F)c2)CC1` (stereo not drawn) the figure was 6.64%. Regarding `Cn1cc(C(=O)Nc2ccc(CC(=O)NCC(F)(F)F)cc2)nn1`, the INHIBITION is 78.24%.

On to `O=C(c1ccc(S(=O)(=O)NC2CCC2)cc1)N1CC[C@H]2CNC[C@H]21`, for which the INHIBITION is recorded as -13.8%. On to `N[C@H]1c2ccccc2C[C@@H]1NC(=O)C1CCN(Cc2ccco2)CC1`, for which the INHIBITION is 22.88%.

Regarding `CC(C)N1CCC2(CC1)CC(CC(N)=O)c1ccc(F)cc12` (stereo not drawn), the INHIBITION is -94.52%.

For the compound `CC(C)(C)NC(=O)C1CSCN1S(=O)(=O)c1cccc(F)c1` (stereo not drawn), the INHIBITION was 7.74%.

For `CCOCCN1CCN(C=C2NN=C(c3occc3C)O2)CC1CC` (stereo not drawn), the INHIBITION turned out to be 24.82%. To `Cc1oc(C(=O)O)cc1S(=O)(=O)Nc1cccc(-c2nccs2)c1` belongs 15.39%. Take `CC(C)NC(=O)CNC(C)c1c(F)cccc1Cl` (stereo not drawn): the INHIBITION came out at 5.34%. With `CCOc1ccc(CN(C)C(=O)NC(C)c2nncn2C)cc1` (stereo not drawn) the figure was -27.75%; with `CN(C(=O)CCc1ccncc1)C1CCCN(CCc2ccccc2)C1` (stereo not drawn), 42.17%; with `CCC(=O)N1CCN(C(=O)CCn2cc(Cl)cn2)[C@H]2CS(=O)(=O)C[C@H]21`, 32.71%.

In the case of `CCCc1nc(NCc2c(C)nn(CCC)c2C)c2cnn(C)c2n1`, the INHIBITION is 32.53%.

Turning to `Cc1cc(C)n(CC(C)NC2CCN(Cc3cccc(O)c3)CC2)n1` (stereo not drawn), the INHIBITION was determined as 32.71%. With `Cc1ccc(C2COCCN2C(=O)c2ccsc2)o1` (stereo not drawn), the INHIBITION is listed as 16.01%. `CSCC(C)(O)CNS(=O)(=O)c1ccc(F)cc1` (stereo not drawn): the INHIBITION turned out to be -40%. To `Cc1cnn(CC2CN(CCCc3nc4ccccc4o3)CCO2)c1` (stereo not drawn) belongs 5.14%; to `Cc1nc(NCc2ccccc2)cc(C(C)Cn2nc(C)c(C)c2C)n1` (stereo not drawn), -30.88%; to `O=C(NCC1CCOC1)c1csc(-c2cccc(Cl)c2)n1` (stereo not drawn), 25.74%.

As for `CCc1csc(NC(=O)NCc2ccccn2)n1`, the INHIBITION worked out at 29.32%.

Regarding `CCS(=O)(=O)CCCN1CCSCC1c1ccc(Cl)cc1` (stereo not drawn), the INHIBITION is given as 52.98%. Take `O=S(=O)(Cc1ccc(Br)cc1)NCCO`: the INHIBITION was 17.51%. With `CN1CC(=O)N(c2ccccc2)CC12CCN(CCO)C2` (stereo not drawn) the figure was 65.73%.

`Cn1cc(CN2CCCC(c3nc(O)cc(-c4cccs4)n3)C2)cn1` (stereo not drawn): the INHIBITION came out at 32.24%. `COCCN1CC[C@@H]2OC(COCC(=O)N3CCCC3)CC[C@@H]21` (stereo partly drawn): the INHIBITION came out at 51.05%. As to `c1ccc([C@@H]2CN(Cc3ccncc3)C[C@H]2c2cc[nH]n2)cc1`, the INHIBITION is 48.22%. `CCc1cc(NC2CCOCC2)n2nc(C)c(C)c2n1`: the INHIBITION is reported as -35.61%. To `c1csc(CN2CCOCC3(CCN(C4CCOCC4)C3)C2)n1` (stereo not drawn) belongs 2.71%.

With `CN(C)C(=O)c1c[nH]nc1C1CCN(S(=O)(=O)c2cccc(Cl)c2)CC1`, the INHIBITION turned out to be 13.02%. With `COCCC1(C(=O)O)CCCN(Cc2cc3c(cc2C)OCO3)C1` (stereo not drawn) the figure was -48.91%; with `COCCNC(=O)Nc1ccc(-n2cncn2)c(F)c1`, 0.26%. Take `O=C1COc2c(cccc2C(=O)N2CCCCC2Cn2cccn2)N1` (stereo not drawn): the INHIBITION stood at 63.93%. `Cc1nc(C(=O)N2CCCC(c3nc(C(C)C)cs3)C2)c[nH]1` (stereo not drawn): the INHIBITION came out at 77.56%. Regarding `Cc1cc(C)n(CC(C)CNC(=O)N(C)Cc2cc(C)on2)n1` (stereo not drawn), the INHIBITION came out at 0.89%.

Take `COCCN(Cc1cccc(O)c1)Cc1ccccc1F`: the INHIBITION is on record as 35.48%.

`Cn1nc(C(=O)N2CCOCC2)c2c1CN(CC1CCC1)C2`: the INHIBITION came out at 36.29%. With `CN(C)CCNC(=O)[C@H]1C[C@H]2CN(C(=O)NC3CCCC3)C[C@@H]1O2` the figure was 43.87%; with `CC(C)CNC(=O)c1ccc(NC(=O)NC(C)c2ccccn2)cc1` (stereo not drawn), -17.17%.

The values are drawn from ChEMBL document CHEMBL4513216, “Probing the Open Global Health Chemical Diversity Library for Multistage-Active Starting Points for Next-Generation Antimalarials” (ACS Infect Dis, 2020).
